Bioassay records as filed in PubChem BioAssay.
BAZ2B inh: qHTS Assay for Inhibitors of BAZ2B; 360,000 compounds, 4.4% hits; AlphaScreen BAZ2B-H3K14Ac peptide displacement; AID 504333, 2011; Potency, µM (series often up to 114 µM), for the others: top-dose activity change, negative = inhibition, hits mostly inhibitors; Bromodomain adjacent to zinc finger domain protein 2B (Homo sapiens), Q9UIF8; also: potency is read from the fitted curve at half-maximal effect; % is scaled to controls: 0 for no effect and ±100 for the full control effect; nearly all actives have a fitted effect of over 60% in size
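In this displacement format the biotinylated H3(5-23) peptide acetylated at Lys14 serves as ligand at 50 nM, with BAZ2B at 50 nM in PBS pH 7.4 containing 0.01% Tween-20. Donor and acceptor beads are 10 ug/mL final.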
G9a block: qHTS Assay for Inhibitors of Histone Lysine Methyltransferase G9a. 350,000 compounds, 8.8% hits. G9a H3K9 monomethylation, AlphaScreen, 2 h. Histone-lysine N-methyltransferase EHMT2 (Homo sapiens), Q96KQ7. AID 504332, 2011. Potency, µM (doses to about 102 µM), for inactives: at the highest dose activity, negative = inhibition, usual class: inhibitors; also: potency is read from the fitted curve at half-maximal effect; % is scaled to controls: 0 for no effect and ±100 for the full control effect; nearly all actives have a fitted effect of over 75% in size
Target sequence (Q96KQ7 913-1193 limits assumed): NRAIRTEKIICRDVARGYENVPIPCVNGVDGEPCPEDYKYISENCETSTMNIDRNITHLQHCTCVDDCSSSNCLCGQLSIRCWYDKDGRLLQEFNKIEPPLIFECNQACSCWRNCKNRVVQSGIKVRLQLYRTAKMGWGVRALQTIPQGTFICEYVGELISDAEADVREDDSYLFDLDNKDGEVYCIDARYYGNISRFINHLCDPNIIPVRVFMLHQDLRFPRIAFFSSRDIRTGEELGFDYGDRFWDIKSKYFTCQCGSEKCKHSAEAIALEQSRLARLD
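Step 1: enzyme (final 20 nM) with compound, 15 min RT. Step 2: substrate peptide 500 nM and SAM 20 uM, 2 h RT. Step 3: anti-H3K9me1 antibody and AlphaScreen beads, 10 min, then plate read.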
PI5P4Ka inh: qHTS for Inhibitors of phosphatidylinositol 5-phosphate 4-kinase (PI5P4K) | 330,000 compounds, 1.2% hits | PI5P4Kalpha enzyme, ADP-Glo luminescence, 60 min; stronger effect = lower value | max response, % | Phosphatidylinositol 5-phosphate 4-kinase type-2 alpha (Homo sapiens), P48426 | AID 652105, 2013; active = max response of -50% or lower; inconclusive = between -30% and -50%; inactive = -30% or higher; also: value at the top dose of about 77 µM; % is scaled to controls: 0 for no effect and ±100 for the full control effect
Target sequence (P48426 whole entry, looked up): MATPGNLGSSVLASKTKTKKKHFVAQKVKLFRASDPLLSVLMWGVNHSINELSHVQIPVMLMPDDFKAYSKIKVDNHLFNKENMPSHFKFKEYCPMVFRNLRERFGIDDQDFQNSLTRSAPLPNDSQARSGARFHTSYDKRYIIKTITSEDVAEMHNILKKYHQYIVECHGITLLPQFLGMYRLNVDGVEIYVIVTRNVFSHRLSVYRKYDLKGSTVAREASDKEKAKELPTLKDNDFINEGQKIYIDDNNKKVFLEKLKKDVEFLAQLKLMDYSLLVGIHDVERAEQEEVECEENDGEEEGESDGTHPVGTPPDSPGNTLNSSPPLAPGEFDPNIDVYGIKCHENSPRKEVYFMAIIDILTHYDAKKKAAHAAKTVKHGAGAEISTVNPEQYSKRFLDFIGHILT
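Reactions run in 0.038 M HEPES pH 7.4, 0.28 mM EGTA, 0.1% CHAPS and 5% DMSO, with PI5P4Kalpha, substrate, compound and 5 microM ATP final, one hour at room temperature. Readout is ADP-Glo luminescence.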
HP1b chromo inh: HTS for Inhibitors of HP1-beta Chromodomain Interactions with Methylated Histone Tails; Chromobox protein homolog 1 (Homo sapiens), P83916; 390,000 compounds, 0.56% hits; Potency, µM (titrated, usually from 114 µM), for inactives: at the top dose activity change, negative = inhibition, usual class: inhibitors; AID 540317, 2011; AlphaScreen HP1-beta / biotin-H3K9me3 peptide binding; also: potency is read from the fitted curve at half-maximal effect; nearly all actives have a fitted effect of over 70% in size
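HP1-beta protein (50 nM final) preincubated 30 min at room temperature with biotinylated H3(1-18)K9me3 peptide (50 nM) in PBS pH 7.4, 0.01% Tween-20, then compound added for 30 min. AlphaScreen streptavidin donor/nickel chelate acceptor beads (10 ug/mL final), 30 min dark, luminescence read.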
JMJD2A Tudor inh: qHTS Assay for Inhibitors of JMJD2A-Tudor Domain. Lysine-specific demethylase 4A (Homo sapiens), O75164. AlphaScreen JMJD2A-Tudor / H3K4me3 peptide binding. Potency, µM (series often up to 114 µM), without a hit: at the highest dose activity change, negative = inhibition, usual class: inhibitors. 390,000 compounds, 4.4% hits. AID 504339, 2011; also: potency is read from the fitted curve at half-maximal effect; % is scaled to controls: 0 for no effect and ±100 for the full control effect; nearly all actives have a fitted effect of over 50% in size
PLK1 PBD inh: qHTS for Inhibitors of PLK1-PDB (polo-like kinase 1 - polo-box domain): Primary Screen. AID 720504, 2013. Plk1 PBD binding of FITC phosphopeptide, fluorescence polarization. Potency, µM, for inactives: max response, negative = inhibition, most hits filed as inhibitors. 360,000 compounds, 2.8% hits. Serine/threonine-protein kinase PLK1 (Homo sapiens), P53350; also: potency is read from the fitted curve at half-maximal effect; series mostly up to about 57 µM; % is scaled to controls: 0 for no effect and ±100 for the full control effect; nearly all actives have a fitted effect of over 65% in size
* = called active by the depositor; ? = inconclusive; . = not tested or not shown; [ ] = dose if it differs, or a comment. Hits are enriched below; roughly 12% of the tested compounds scored in any of these assays. Unless noted, calls follow the shape of the dose curve; as a rule, active = well fitted curve in the direction sought with a large enough effect; inconclusive = small, poorly fitted or top-dose-only effect, or another doubt; inactive = no such curve, though single readings can be large; an effect the other way counts as inactive or inconclusive.

SMILES | BAZ2B inh | G9a block | PI5P4Ka inh | HP1b chromo inh | JMJD2A Tudor inh | PLK1 PBD inh
O=C(N/N=C/c1cccc2nccnc12)c1ccccc1O | 28.2µM* | 13.2% | 4.0 | 60.9% | -13.2%[11.4 µM] | 0.3%
CC(C)C(=O)N1CCCC1(C)C(=O)N(C)Cc1cccc2ccccc12 (centres undefined) | . | . | -4.9 | . | . | -5.5%
CCC(C)N(CCNC(=O)CC1Oc2ccccc2NC1=O)C1CCCCC1 (centres undefined) | 7.5% | 50.1µM* | -3.7 | 58.1% | -6.9% | -17.5%
CCOc1ccccc1CNC(=O)CCCc1cn(C)c2ccccc12 | ? | 50.1µM* | 2.3 | -6.2% | ? | 2.6%
COc1cc(C(=O)CSc2nccn2C)cc(OC)c1OC | 2.0% | -19.4% | 2.9 | -6.0% | -11.3% | -5.1%
CCOC(=O)C1CCN(S(=O)(=O)c2ccc3c(c2)CCN3C(=O)C2CCC2)CC1 | 3.2% | . | -2.4 | 6.9% | ? | 26.7µM*
CCc1nnc(NC(=O)c2ccc3ccccc3n2)s1 | 1.7% | 50.1µM* | -15.9 | -10.7% | -8.2% | -22.7%
S=C(Nc1ccc(Br)cc1Cl)NN1CCOCC1 | -3.5% | 38.6%[12.7 µM] | -0.9 | 17.6% | -1.4% | -19.4%
O=C(Nc1ncnc2nc[nH]c12)c1ccccc1 | . | . | . | 36.3% | 2.8% | .
COc1ccccc1CN1CCCC2(CCN(C(=O)c3cnccn3)CC2)C1 | . | 6.2%[12.7 µM] | . | . | . | .
COC(=O)C[C@H]1C=C[C@@H](NC(=O)NC2CCCCC2)[C@@H](CO)O1 | . | . | 0.2 | . | . | -7.0%
C=CCn1c(=O)c2ccccc2n2c(SCC(=O)O)nnc12 | -0.2% | 6.7% | -5.1 | 22.4% | -8.9% | -3.9%
CSc1ccc(/C=N/N2CCN(Cc3ccc(C)cc3C)CC2)cc1 | 44.7µM* | ? | 8.2 | -22.4% | 56.2µM* | 2.1%
CC(O)(c1cccnc1)c1nc(-c2cccc(C#N)c2)cs1 (centres undefined) | . | . | -3.6 | . | . | 0.1%
c1ccc(CN2CCN(C3=Nc4cccc5cccc3c45)CC2)cc1 | ? | ? | 5.0 | ? | ? | -5.9%
Fc1ccc(-c2n[nH]c(=S)n2CC2CCCO2)cc1 (centres undefined) | -37.4% | 2.82µM* | 5.0 | 6.2% | -3.8%[11.4 µM] | -20.2%
CCOC(=O)C1(C)C=C(Nc2cccc(OC)c2)C(=O)N1c1ccccc1 (centres undefined) | -18.6% | 25.4% | -6.2 | 34.0% | ? | -4.1%
CC(=O)Nc1ccc(NCN2C(=O)C3C4CCC(C4)C3C2=O)cc1 (centres undefined) | 5.6% | 20.5% | -4.1 | 15.2% | 44.4% | 1.5%
COc1cccc(CCNC(=O)CCCC(=O)c2ccccc2)c1 | 3.0% | 0.2%[12.7 µM] | 1.0 | 46.4% | 4.0% | -1.3%
S=c1[nH]nc(COc2ccccc2)n1Cc1ccccc1 | -3.0% | 3.55µM* | 1.2 | 3.9% | 89.1µM* | -9.8%
N=c1nc(-c2ccccc2)n(-c2ccccc2)s1 | . | . | . | ? | 5.62µM* | .
Cc1ccccc1CSc1nnc(-c2cnccn2)n1C | -1.3% | 1.1% | -6.2 | 6.3% | -4.0% | -10.1%
O=C(NNS(=O)(=O)c1ccc([N+](=O)[O-])cc1)c1ccc([N+](=O)[O-])cc1 | -18.9% | 16.7%[2.33 µM] | 12.7 | ? | 1.26µM* | -8.4%
Cc1ccc2sc(N(CCCN(C)C)C(=O)c3ccc(S(=O)(=O)N4CCCCCC4)cc3)nc2c1C | ? | 50.1µM* | -4.0 | -21.1% | ? | -9.6%
COc1cc(CCNC2=CC(=O)c3ncccc3C2=O)ccc1O | . | . | 2.6 | -0.1% | -21.5% | -8.6%
SMILES | BAZ2B inh | G9a block | PI5P4Ka inh | HP1b chromo inh | JMJD2A Tudor inh | PLK1 PBD inh
O=S(=O)(c1ccccc1)c1nc(-c2ccccc2Cl)oc1N1CCCCCC1 | -35.1% | ? | . | -0.8% | -29.2% | .
Cc1ccc(-c2nc3c(c(SCC(=O)Nc4ccccc4Cl)n2)Cc2c(CO)cnc(C)c2O3)cc1 | -1.1% | 4.9%[59 µM] | . | 35.3% | 11.7% | .
Cc1ccc(/C=C/C(=O)OCn2nnc3ccccc3c2=O)o1 | -33.9% | ? | 0.1 | 15.3% | -3.4% | -1.1%
CCc1nn(CC(=O)NC2CCN(Cc3ccccc3)CC2)c(=O)c2cc3cc(F)ccc3n12 | -10.1%[57.1 µM] | 44.7µM* | -3.7 | 30.1% | -9.7% | -6.8%
CCCOc1ccc(C(=O)Nc2cc3nn(-c4ccc(CC)cc4)nc3cc2C)cc1 | -6.8% | 2.5%[59 µM] | . | 21.7% | -4.9% | .
O=C(c1ccco1)N1CCN(C/C=C/c2ccccc2)CC1 | 3.9% | 56.2µM* | -12.0 | -0.4% | -13.7%[11.4 µM] | 29.9µM*
Cc1ccc(OCC(=O)Nc2ccc(S(=O)(=O)N3CCCC3)cc2)cc1 | 0.5% | 79.4µM* | 0.0 | 24.4% | -4.1% | -8.0%
CCOc1ccc2nc(N3C(=O)/C(=C/c4ccccc4)NC3=S)sc2c1 | 3.1% | -14.8% | -54.1* | 21.4% | -1.4% | ?
N#Cc1nc(-c2ccc(OCc3ccccc3)cc2)oc1N1CCC(C(N)=O)CC1 | 1.4% | 8.0%[2.33 µM] | 3.8 | -2.0% | -22.1% | -8.5%
CC(=O)c1sc(NC(=O)C2CC(=O)N(Cc3ccccc3)C2)nc1-c1ccccc1 (centres undefined) | -6.2% | 56.2µM* | -1.7 | -7.6% | -33.1% | -12.5%
CC(=O)N1CC=CC1(C)C(=O)O (centres undefined) | -3.8% | 50.1µM* | -4.5 | 28.4% | -10.7% | -10.5%
C=C/C(C)=C/CC1C(=C)CCC2C(C)(C(=O)O)CCCC12C (centres undefined) | -34.0% | 5.1%[12.7 µM] | ? | 19.6% | 56.2µM* | 18.9µM*
CCn1c(SCC(=O)Nc2ccccc2C(=O)OC)nnc1-c1ccc(N)cc1 | 3.4% | 44.7µM* | . | 9.1% | -8.4% | -7.9%
CCc1nnc(NC2=NCCC2)s1 | ? | ? | 10.8 | 17.1% | 70.8µM* | -4.1%
CC1=NN(C(N)=S)C(=O)C1N=Nc1ccccc1Cl (centres undefined) | -26.5% | -9.2%[0.501 µM] | -4.6 | 27.4% | -12.8% | -29.9%
O=C(Nc1ccccc1)c1cc(C2CCCCN2C(=O)c2ccccc2)on1 (centres undefined) | . | . | 0.8 | . | . | -4.8%
